Data: ChEMBL document CHEMBL1201862, “PubChem BioAssay data set” (2004)
Hit rate of the full screen: of about 57,000 […], about 2,900 (5.1%) were called active. No stated cut-off is given here; in the data, active = GI50 up to about 1.1 µM and inactive = higher. Only a sample is shown. Potency and affinity values are given separately.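 Cultured in 96-well plates, cells were exposed to test compound for 48 hours across five concentrations. GI50 = concentration required for 50% inhibition of growth.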

test system: SNB-19; assay: NCI tumour cell line growth inhibition, 48 h

Substance	GI50 [µM]
[Bis(aminomethyl)ethylmethylsilane]tetrachloroplatinum(IV), CHEMBL2146192	5.37
[Bis(aminomethyl)tetramethylenesilane]tetrachloropaltinum(IV), CHEMBL2146189	12.9
[Bis(aminomethyl)diethylsilane]tetrachloroplatinum(IV), CHEMBL2146203	4.05
[Bis(aminomethyl)tetramethylenesilane]dichloropaltinum(II), CHEMBL2146205	47.5
mu-(1,7-nanodiamine-N,N')bis-(cis-aminedichloroplatimum (II)), CHEMBL2146215	39.1
[Bis(aminomethyl)pentamethylenesilane]dichloropaltinum(II), CHEMBL2146202	2.79
[Bis(aminomethyl)dimethylsilane]tetrachloroplatinum(IV), CHEMBL2146190	8.77
CISPLATIN, CHEMBL11359	3.19
[Bis(aminomethyl)pentamethylenesilane]tetrachloropaltinum(IV), CHEMBL2146204	8.02
cis-Bis[[(trimethylsilyl)methyl]amino]tetrachloroplatinum(IV), CHEMBL2146191	12.4
[Bis(aminomethyl)dimethylsilane]dichloroplatinum (II), CHEMBL2146201	24.4
